# The campaign covered roughly 2,400 compounds. About 750 (31%) were called active. Some of the results follow. Unmarked numbers belong to inactive results.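 How the source made its calls: active means median signal gain over dofetilide-blocked control wells reaching their mean plus 3 SD, so readout 1 at least 0; inactive means the rest.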
# Molecular target: Voltage-gated inwardly rectifying potassium channel KCNH2 (Homo sapiens) (UniProt Q12809)
# Experiment: modulators restoring hERG flux under dofetilide – cell-based, thallium flux, duplicate retest, dofetilide IC70, confirmation (AID 1835)
# Conditions: hERG cell line, FluxOR thallium flux, dofetilide-blocked; at 10 µM; hits give high values
# Voltage-gated inwardly rectifying potassium channel KCNH2 (Homo sapiens), sequence (Q12809 whole entry, looked up): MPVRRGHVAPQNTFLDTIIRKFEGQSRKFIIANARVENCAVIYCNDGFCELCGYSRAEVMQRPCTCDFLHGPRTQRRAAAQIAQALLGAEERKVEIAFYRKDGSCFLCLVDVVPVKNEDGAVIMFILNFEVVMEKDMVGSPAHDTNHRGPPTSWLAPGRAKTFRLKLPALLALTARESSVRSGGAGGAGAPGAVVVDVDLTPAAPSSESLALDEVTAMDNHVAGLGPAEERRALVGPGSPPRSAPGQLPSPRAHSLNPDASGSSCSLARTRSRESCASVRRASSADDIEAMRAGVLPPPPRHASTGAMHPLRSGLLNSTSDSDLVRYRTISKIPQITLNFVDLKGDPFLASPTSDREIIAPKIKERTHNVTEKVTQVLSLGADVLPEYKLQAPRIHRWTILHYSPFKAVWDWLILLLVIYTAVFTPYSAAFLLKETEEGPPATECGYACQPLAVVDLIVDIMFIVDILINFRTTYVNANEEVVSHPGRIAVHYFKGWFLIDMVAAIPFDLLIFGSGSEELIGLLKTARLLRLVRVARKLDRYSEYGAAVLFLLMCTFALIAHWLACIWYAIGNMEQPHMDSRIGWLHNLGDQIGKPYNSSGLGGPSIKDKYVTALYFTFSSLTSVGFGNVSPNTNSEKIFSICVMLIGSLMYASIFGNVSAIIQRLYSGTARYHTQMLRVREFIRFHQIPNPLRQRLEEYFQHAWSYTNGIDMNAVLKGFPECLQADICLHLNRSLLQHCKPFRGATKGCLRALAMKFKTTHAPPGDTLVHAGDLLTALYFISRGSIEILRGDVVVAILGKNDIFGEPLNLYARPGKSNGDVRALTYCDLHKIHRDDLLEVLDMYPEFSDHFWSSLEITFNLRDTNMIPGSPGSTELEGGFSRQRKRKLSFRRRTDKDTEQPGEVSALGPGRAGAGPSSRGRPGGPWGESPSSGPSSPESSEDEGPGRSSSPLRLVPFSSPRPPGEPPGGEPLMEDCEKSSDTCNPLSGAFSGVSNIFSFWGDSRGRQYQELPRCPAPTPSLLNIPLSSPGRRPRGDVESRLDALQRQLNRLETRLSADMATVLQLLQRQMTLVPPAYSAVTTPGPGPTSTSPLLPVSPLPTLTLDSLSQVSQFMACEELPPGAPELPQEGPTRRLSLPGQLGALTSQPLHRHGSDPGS
row,SMILES,"activity increase over dofetilide control, less the hit threshold"
1,COC(=O)c1ccc(NC(=O)COC(=O)C2CC(=O)N(Cc3ccccc3)C2)cc1 (configuration not stated),-29%
2,O=C(c1csc(Nc2ccccc2Cl)n1)N1CCCC1,6% (active)
3,COc1ccc(C(=O)CC(=O)C(=O)Nc2ccc(Cl)cc2)cc1,9% (active)
4,O=[N+]([O-])c1cccc(/C=N/N=C\c2ccccc2)c1,-20%
5,CC(NC(=S)NC1CCCCC1)c1ccccc1 (configuration not stated),-11%
6,COCC1CCCN(C(=O)c2ccc3oc(C(C)C)nc3c2)C1 (configuration not stated),-12%
7,Cc1cc(C(=O)Nc2cccc3ccccc23)c(C)o1,-12%
8,CCOC(=O)c1[nH]cnc1C(=O)Nc1ccc([N+](=O)[O-])cc1,-13%
9,S=c1nc[nH]c2c1sc1nc(-c3ccccc3)c3c(c12)CCCC3,80% (active)
10,C=CCN(CC=C)C(=S)NC(=O)c1ccc(-c2ccccc2)cc1,-2%
11,Cc1ccsc1CN(C(=O)c1ccc([N+](=O)[O-])cc1)C1CCS(=O)(=O)C1 (configuration not stated),-5%
12,COc1ccc(C(=O)NC(=S)N(C)C2CCCCC2)cc1Br,-5%
13,CCCSC(=S)c1c(C)[nH]n(-c2ccccc2)c1=O,0%
14,Cc1ccccc1OCC(=O)NNC(=O)c1ccc2c(=O)n3c(nc2c1)CCC3,-21%
15,Cc1ccc(Nc2nc(-c3ccncc3)cs2)cc1,-8%
16,CCCOc1ccc(OC(=O)c2ccc(Br)o2)cc1,14% (active)
17,CCOc1ccc2nc(/N=C/c3c(C)[nH]n(-c4ccc(C)cc4)c3=O)sc2c1,38% (active)
18,CC(C)Oc1c(Cl)cc(CNC(C)(C)CO)cc1Cl,1% (active)
19,Cc1cccc(/C=N/NC(=O)c2cc(Br)ccc2O)n1,0%
20,CCC1(c2ccccc2)NC(=S)N(c2ccc(C)cc2)N1 (configuration not stated),113% (active)
21,CCc1ccc(OCC(=O)Nc2ncn[nH]2)cc1,-29%
22,O=C(NC(=S)Nc1nc(-c2ccc(Br)cc2)cs1)c1ccco1,10% (active)
23,S=c1[nH]c(-c2ccccc2)cn1/N=C/c1cccc2ccccc12,2% (active)

row,SMILES,"activity increase over dofetilide control, less the hit threshold"
1,O=C(NCc1cccs1)C1CC(c2ccc(F)cc2)=NO1 (configuration not stated),-24%
2,CN(C(=S)NC(=O)c1ccc(F)cc1)C1CCCCC1,6% (active)
3,CCOc1ccc(S(=O)(=O)N2CCN(Cc3ccc4c(c3)OCO4)CC2)cc1C,-31%
4,CN1N=C(C(=O)N2CCc3c([nH]c4ccccc34)C2c2c(F)cccc2Cl)CCC1=O (configuration not stated),-13%
5,Cc1ccc(O)c(Sc2cc(C)ccc2O)c1,-34%
6,CCCCc1c(C)[nH]c(C(=O)OCC)c1C,-14%
7,O=C(COc1ccccc1)Nc1ccc(S(=O)(=O)Nc2ccccn2)cc1,-18%
8,CC1CC(C)CN(CCCNC(=O)Cc2c(C(=O)O)[nH]c3ccccc23)C1 (configuration not stated),-14%
9,CC1=NN(C(=O)c2ccccc2Br)C(O)(c2ccc(Cl)cc2)C1 (configuration not stated),-15%
10,Cc1ccc2oc3c(c(=O)c2c1)C(c1cccs1)N(CCCN(C)C)C3=O (configuration not stated),11% (active)
11,Cc1cc(C)c(NC(=O)C2CC3CCC2C3)c(C)c1 (configuration not stated),-5%
12,Cc1nc(NC(=S)NC(=O)COc2ccc(Cl)cc2)ccc1Br,0%
13,Cc1ccc(CCNC(=O)c2cccc(NC3=NC4CS(=O)(=O)CC4S3)c2)cc1 (configuration not stated),-4%
14,CCCOC(=S)NC(=O)c1sc2ccccc2c1Cl,30% (active)
15,COCCCn1c(=S)[nH]c2c(sc3ccccc32)c1=O,-3%
16,COc1ccc(Br)cc1CNc1ccccc1,-21%
17,N#Cc1ccc(OCc2nnc(-c3ccc([N+](=O)[O-])cc3)o2)cc1,-3%
18,CCOC(=O)c1sc(NC(=S)NC(=O)c2ccccc2)nc1C,36% (active)
19,O=C(N1CCOCC1)N1CCC(n2nnc3ccccc32)CC1,-8%
20,CCOC(=O)Cc1nc2ccccc2o1,5% (active)
21,Cc1ccc(O)c(C(=O)CC(=O)c2ccc(Cl)cc2)c1,-2%
22,Cc1cccc(NC(=O)C(=O)NNC(=O)c2ccc(C(C)(C)C)cc2)c1,83% (active)
23,CCCOc1ccc(-c2c(C(=O)N/N=C/c3ccccc3OCC)nnn2-c2nonc2N)cc1,-7%

row,SMILES,"activity increase over dofetilide control, less the hit threshold"
1,CSc1nc2sc3c(c2c(=S)[nH]1)CC(C)(C)OC3,81% (active)
2,CC(C)CN1C(=O)/C(=C/c2cccs2)NC1=S,85% (active)
3,O=c1[nH]c(N2CCN(c3ccccc3)CC2)nc2c1CCCC2,2% (active)
4,Cc1ccc(C(C)C)cc1S(=O)(=O)NC1CC(C)(C)NC(C)(C)C1,-15%
5,COc1ccc(C(=O)NNC(=O)C(=O)Nc2ccc(C)c(Cl)c2)cc1,86% (active)
6,CCOc1cc(C(=O)NC)cc(OCC)c1OCC,-13%
7,O=C(COc1nsnc1N1CCOCC1)Nc1ccc(Cl)cc1,-21%
8,O=C(CSc1cccc[n+]1[O-])C12CC3CC(CC(C3)C1)C2,-11%
9,COC(=O)c1c(NC(=S)Nc2ccc(F)cc2[N+](=O)[O-])sc2c1CCCCC2,11% (active)
10,COc1ccc(C(CC(=O)N2CCOCC2)c2c(O)cc(OC)cc2OC)cc1 (configuration not stated),-13%
11,CCOC(=O)c1sc2nc(Cc3ccc(Cl)cc3)[nH]c(=S)c2c1C,52% (active)
12,COc1cc(C(=O)NCCNc2nc3cc(C)ccc3cc2C#N)cc(OC)c1OC,-2%
13,CCOC(=O)CN1C(=O)SC(Nc2ccc(C)cc2)C1=O (configuration not stated),-10%
14,Cc1oc2cc(O)ccc2c(=O)c1N1C(=O)c2ccccc2C1=O,-4%
15,COC(=O)CSc1nc2c(c(-c3ccc(C)o3)c1C#N)CCCC2,-18%
16,CC(C)(C)c1ccc(/C=N/NC(=S)Nc2cccnc2)cc1,-11%
17,Cc1ccc(NN=Nc2nc3c([nH]2)c(=O)n(C)c(=O)n3C)cc1,-6%
18,Cc1ccccc1CC(=O)NC1CCN(Cc2ccccc2)CC1,-1%
19,COc1ccc(-c2oc3ccccc3c(=O)c2OC(C)=O)cc1,7% (active)
20,CCOc1ccc(-c2c(=O)n(O)c3ccccc3[n+]2[O-])cc1,74% (active)
21,CCN1CCN(CCNC(=O)CCCn2nc(C)c3c(C)n(-c4ccc(C)cc4)nc3c2=O)CC1,-8%
22,Cc1ccc(Cc2c[nH]c(=S)s2)cc1,44% (active)
23,Cc1ccccc1NP(=O)(c1ccccc1)c1nc2ccccc2s1 (configuration not stated),-8%

row,SMILES,"activity increase over dofetilide control, less the hit threshold"
1,COc1ccc(/C=C2\SC(c3ccc(C)cc3)=NC2=O)cc1OC,112% (active)
2,CCOC(=O)C1CCN(C(=O)CCS(=O)(=O)c2ccc3c(c2)CCN3C(=O)CC)CC1,-17%
3,Cc1ccc(C(=O)CC(=O)c2cccc(F)c2)c(O)c1,1% (active)
4,O=C(NN1C(=O)C2C(c3ccccc3)C=CC(c3ccccc3)C2C1=O)c1ccncc1 (configuration not stated),-56%
5,Cc1ccc(NC(=O)COc2cccnc2[N+](=O)[O-])cc1S(=O)(=O)N1CCOCC1,-24%
6,O=C(COC(=O)c1ccc(Br)o1)NC1CCCCC1,-6%
7,CCn1c2ccccc2c2cc(NC(=O)COc3ccccc3)ccc21,-20%
8,Nc1cc(=O)[nH]c(SCC(=O)N2CCCCC2)n1,-10%
9,Cc1ccc(C)c(Cn2c(O)c(N=NC(=S)Nc3ccccc3F)c3ccccc32)c1,-2%
10,CCOC(=O)c1c(NC(=O)/C=C/c2ccco2)sc(C)c1C,-14%
11,CCOC(=O)c1sc2ncnc(NCc3ccco3)c2c1C,34% (active)
12,COc1ccc(CCNC(=O)Cn2c(=O)n(-c3ccc(F)cc3)c(=O)c3sccc32)cc1OC,-10%
13,Fc1cccc(/C=N/Nc2ccc3ccccc3n2)c1,-7%
14,COC(=O)c1sccc1NC(=S)NCc1ccc(Cl)cc1,19% (active)
15,Cc1ccc(C(=O)CC(=O)c2cc(Cl)ccc2O)cc1,8% (active)
16,NC(=O)C1CCN(C(=O)CC(c2ccccc2)c2ccccc2)CC1,-17%
17,Cc1ccccc1C(=O)Nc1nc(=S)ss1,39% (active)
18,O=C(NC(=S)NCc1ccc(-c2nc3ccccc3s2)cc1)c1ccco1,-2%
19,Cc1ccc(C(=O)Nc2sc3c(c2C(=O)O)CCCCC3)o1,-22%
20,O=C(NCC1CCCO1)c1ccc2c(=O)n(Cc3ccco3)c(SCC(=O)N3CCCC3)nc2c1 (configuration not stated),0%
21,O=C(O)c1cccc2cc(-c3ccccc3)oc(=O)c12,-13%
22,COC(=O)c1cccc(/C=N/NC(N)=S)c1O,-9%
23,COc1ccc(NC(=O)C2CC3CCC2C3)c(OC)c1 (configuration not stated),-8%

row,SMILES,"activity increase over dofetilide control, less the hit threshold"
1,COc1ccc(-c2nc3ccc(C(=O)NCC(OC)OC)cc3nc2-c2ccc(OC)c(OC)c2)cc1OC,-14%
2,CCOCCCn1c(=S)[nH]c2cc(C(=O)NCCOC)ccc2c1=O,-13%
3,COc1cc(OC)cc(C(=O)NNC(=O)C(=O)Nc2cc(OC)c(Cl)cc2OC)c1,68% (active)
4,Cc1ccc(C)c(NC(=S)c2nc3ccccc3s2)c1,-10%
5,CCN(CC)c1ccc(NC(=S)NC(=O)c2ccco2)cc1,48% (active)
6,O=[N+]([O-])c1ccc(O)c2ncccc12,-8%
7,CCOc1ccc(NC(=O)c2ccc3c(c2)CCN3S(C)(=O)=O)cc1,-21%
8,CC1CCN(C(=S)NC(=O)c2cccs2)CC1,10% (active)
9,Cc1ccc(F)cc1CNC(=O)C1CCC(=O)N(C2CC2)C1 (configuration not stated),-7%
10,COc1ccc(CCNC(=O)C2CCCN(S(C)(=O)=O)C2)cc1 (configuration not stated),-15%
11,Cc1sc2nc[nH]c(=S)c2c1-c1ccccc1,36% (active)
12,Cc1[nH]cnc1CSCCN,-2%
13,Cc1ccc(NC2=CC(=O)OC(C)C2)cc1 (configuration not stated),-4%
14,CCCN(CC(=O)Nc1ccccc1C)C(=O)CCl,-13%
15,C/C(O)=C/c1nc2ccccc2[nH]c1=O,-7%
16,O=C(Nc1nnc(-c2ccccc2)o1)c1ccc(Cl)cc1,-19%
17,O=C(NC(=S)NCCc1ccccc1)c1cccc(Cl)c1,4% (active)
18,Cn1c(=S)[nH]c2scc(-c3cccs3)c2c1=O,60% (active)
19,O=C(NC(=S)Nc1cccc(Cl)c1N1CCOCC1)c1cccs1,-5%
20,O=C1C=C(Nc2cccc3cccnc23)c2ccccc2C1=O,-5%
